Measurements reported in PubChem BioAssay.
Where “and” joins values, the source holds several entries; their conditions need not be identical. Identical values can stand only once.

How the values were obtained:
[1] = tested on: Botulinum neurotoxin type F light chain protease (Clostridium botulinum); experiment: Botulinum neurotoxin type F light chain protease inhibition, multiplex microsphere flow cytometry, validation set (AID 588459); conditions: multiplex microsphere protease substrate cleavage assay, at 10 µM, active compounds read high
[2] = target: Botulinum neurotoxin type A (Clostridium botulinum) (UniProt P0DPI0); experiment: BoNT/A light chain protease inhibitors, biochemical, multiplex microsphere flow cytometry, validation set (AID 588460); conditions: at 10 µM, active compounds read high
[3] = target: Lethal factor (Bacillus anthracis) (UniProt P15917); experiment: Lethal factor protease inhibitors, Bacillus anthracis, multiplex microsphere cleavage assay, validation set (AID 588461); conditions: flow cytometry, at 10 µM, active compounds read high

Measured: inhibition

Chain of Lethal factor (Bacillus anthracis) (P15917 whole entry, looked up): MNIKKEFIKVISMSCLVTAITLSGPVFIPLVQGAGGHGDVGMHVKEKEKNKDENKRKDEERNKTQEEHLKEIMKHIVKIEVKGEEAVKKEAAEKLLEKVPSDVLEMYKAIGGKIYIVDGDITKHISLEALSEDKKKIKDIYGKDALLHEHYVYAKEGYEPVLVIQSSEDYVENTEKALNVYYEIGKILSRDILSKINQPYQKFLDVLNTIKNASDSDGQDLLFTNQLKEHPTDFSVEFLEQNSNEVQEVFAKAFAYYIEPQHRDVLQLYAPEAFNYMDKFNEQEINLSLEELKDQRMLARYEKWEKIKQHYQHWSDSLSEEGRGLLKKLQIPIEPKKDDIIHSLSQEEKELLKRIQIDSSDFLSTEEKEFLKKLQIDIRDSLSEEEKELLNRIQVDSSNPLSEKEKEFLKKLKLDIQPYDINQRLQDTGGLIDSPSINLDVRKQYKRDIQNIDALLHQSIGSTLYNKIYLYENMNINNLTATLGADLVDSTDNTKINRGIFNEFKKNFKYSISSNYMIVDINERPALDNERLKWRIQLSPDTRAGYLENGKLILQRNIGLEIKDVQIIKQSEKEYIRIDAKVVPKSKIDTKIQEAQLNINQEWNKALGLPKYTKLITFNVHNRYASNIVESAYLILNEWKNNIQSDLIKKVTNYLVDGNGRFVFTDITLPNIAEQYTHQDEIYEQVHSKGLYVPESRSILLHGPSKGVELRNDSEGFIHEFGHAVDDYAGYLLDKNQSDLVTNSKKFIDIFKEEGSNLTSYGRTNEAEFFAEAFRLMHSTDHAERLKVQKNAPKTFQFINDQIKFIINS
Chain of Botulinum neurotoxin type A (Clostridium botulinum) (P0DPI0 whole entry, looked up): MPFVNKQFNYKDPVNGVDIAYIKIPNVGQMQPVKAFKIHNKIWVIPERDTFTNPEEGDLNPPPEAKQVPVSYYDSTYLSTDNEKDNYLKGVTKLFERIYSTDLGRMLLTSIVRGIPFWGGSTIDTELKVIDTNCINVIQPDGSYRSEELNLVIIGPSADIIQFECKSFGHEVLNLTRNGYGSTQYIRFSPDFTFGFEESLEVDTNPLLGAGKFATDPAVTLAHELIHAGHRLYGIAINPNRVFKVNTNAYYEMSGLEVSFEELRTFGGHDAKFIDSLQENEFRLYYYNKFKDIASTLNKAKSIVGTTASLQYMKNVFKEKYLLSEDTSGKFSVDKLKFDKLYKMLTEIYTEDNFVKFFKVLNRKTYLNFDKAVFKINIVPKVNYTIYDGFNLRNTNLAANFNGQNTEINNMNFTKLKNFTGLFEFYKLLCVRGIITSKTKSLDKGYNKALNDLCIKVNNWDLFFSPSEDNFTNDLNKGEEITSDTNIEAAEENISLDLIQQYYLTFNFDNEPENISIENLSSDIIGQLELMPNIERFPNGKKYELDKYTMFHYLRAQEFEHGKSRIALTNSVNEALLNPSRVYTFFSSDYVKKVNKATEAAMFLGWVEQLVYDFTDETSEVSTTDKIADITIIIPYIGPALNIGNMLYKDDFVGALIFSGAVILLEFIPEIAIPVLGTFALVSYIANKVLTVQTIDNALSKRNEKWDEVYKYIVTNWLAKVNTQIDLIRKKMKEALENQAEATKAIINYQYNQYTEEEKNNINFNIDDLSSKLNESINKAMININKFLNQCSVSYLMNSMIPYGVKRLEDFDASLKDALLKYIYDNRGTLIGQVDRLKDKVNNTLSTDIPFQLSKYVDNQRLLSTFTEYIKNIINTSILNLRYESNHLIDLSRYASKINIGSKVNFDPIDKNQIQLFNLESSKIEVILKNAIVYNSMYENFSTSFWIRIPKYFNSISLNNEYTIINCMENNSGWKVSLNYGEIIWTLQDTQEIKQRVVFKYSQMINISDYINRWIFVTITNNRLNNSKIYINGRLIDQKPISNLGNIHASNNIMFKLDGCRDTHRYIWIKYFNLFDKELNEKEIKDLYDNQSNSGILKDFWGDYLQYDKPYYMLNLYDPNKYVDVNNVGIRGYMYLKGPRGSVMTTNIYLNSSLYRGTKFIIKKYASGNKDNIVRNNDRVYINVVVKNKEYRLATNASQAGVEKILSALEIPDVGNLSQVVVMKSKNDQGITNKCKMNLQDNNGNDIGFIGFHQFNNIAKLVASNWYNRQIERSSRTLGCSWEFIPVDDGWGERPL

O=C(Nc1ccccc1)OCC1CCCN2CCCCC12 (stereo not drawn)
inactive: [1] 0.6% | [2] 0.3% | [3] 2.5%

CS(=O)(=O)c1cccc(C(=O)Oc2ccccc2)c1
inactive: [1] -2% | [2] 0.1% | [3] 4.6%

CC1(C)CC(NC(=O)C23CCC(C)(C(=O)C2=O)C3(C)C)CC(C)(C)N1 (stereo not drawn)
inactive: [1] 2.9% | [2] -0.7% | [3] -4.5%

CCn1c(=N)c(C(=O)NC)cc2c(=O)n3cccc(C)c3nc21
inactive: [1] 3.8% | [2] 3.8% | [3] 5.6%

COc1ccc(C(=O)O)cc1F
inactive: [1] -1.9% | [2] -0.6% | [3] -1.1%

CC(=O)OCC(=O)C1=CCC2C3CCC4=CC(=O)C=CC4(C)C3(F)C(OC(C)=O)CC12C (stereo not drawn)
inactive: [1] 0.8% | [2] -0.6% | [3] 2.4%

CCc1cc(/C(Cc2ccccn2)=N\O)c(O)cc1O
inactive: [1] -2.8% | [2] -2.8% | [3] -5.1%

CC(C)(C)N(Cc1ccccc1)C(=O)c1ccc(Br)o1
inactive: [1] -1.1% | [2] 0.8% | [3] 11.8%

Oc1ccc(COCc2ccccc2)c2cccnc12
inactive: [1] -2% | [2] -3.5% | [3] -3.1%

COc1cc(COc2ccc3c(C)c(Cc4ccccc4)c(=O)oc3c2)cc(OC)c1OC
inactive: [1] 3.5% | [2] 0.9% | [3] -2.3%

NS(=O)(=O)c1ccc(CCNC(=O)C2CCCN2C(=O)OCc2ccccc2)cc1 (stereo not drawn)
inactive: [1] 3.9% | [2] -0.7% | [3] 1.2%

O=C(c1ccc(Cl)cc1)C1CCCN(Cc2ccc(Oc3ncccn3)cc2)C1 (stereo not drawn)
inactive: [1] 2.2% | [2] -1.2% | [3] -3.2%

COc1ccc2[nH]c3c(=O)n(/N=C/[C@H]4C(C)C=C(C)CC4C)c(=O)[nH]c3c2c1 (stereo partly drawn)
inactive: [1] -1.7% | [2] -0.6% | [3] 7.1%

Cc1ccc(NCCC(=O)c2ccccc2)cc1Cl
inactive: [1] 4.1% | [2] 0.4% | [3] -2.5%

CCN(CC)CC(=O)Nc1c(C)cccc1C
inactive: [1] 2.8% and -0.5% | [2] 0.5% and -2.3% | [3] -6.6% and -3.8%

COc1cc2c(cc1OC)-c1nnc(C)n1C(C)(C)C2
inactive: [1] 0.7% | [2] 0.2% | [3] -2.5%

COc1cccc(CN2C(=O)N(C(C)C)C(N(O)C(=O)NC(C)C)C2(C)C)c1OC (stereo not drawn)
inactive: [1] -1.7% | [2] -0.8% | [3] -2.1%

COc1cc(OC)c(C2C(C#N)=C(N)OC3=C2C(=O)CC(C)(C)C3)cc1OC (stereo not drawn)
inactive: [1] -2.6% | [2] 0.8% | [3] 4.6%

CCC(=O)c1ccc(O)cc1
inactive: [1] 1.2% | [2] -0.4% | [3] -1.2%

C=C(C)c1nc2cc(OC)c(OC)cc2c(=O)o1
inactive: [1] -7.9% | [2] -1.3% | [3] 0.1%

c1ccc(CNc2ncnc3nc[nH]c23)cc1
inactive: [1] -7.5% | [2] -1.3% | [3] -4.8%

COc1ccc(-c2[nH]ncc2CN(C)C(C)c2ccon2)c(OC)c1 (stereo not drawn)
inactive: [1] 1.9% | [2] 1.4% | [3] 0%

COc1ccc2c(CC(=O)NCC3CCC(C(=O)O)CC3)cc(=O)oc2c1 (stereo not drawn)
inactive: [1] 1% | [2] -0.1% | [3] 3.6%

C/C(=N\N=C1\NC(=O)C(CC(=O)Nc2ccc(Cl)cc2)S1)c1ccco1 (stereo not drawn)
inactive: [1] -0.1% | [2] 0.1% | [3] -0.2%

CCn1c(N2CCN(CC(=O)c3c(C)n(C)c4ccc(OC)cc34)CC2)nc2c1c(=O)[nH]c(=O)n2C
inactive: [1] -1.4% | [2] -0.8% | [3] -10.7%

Cc1nc2ccccc2c(=O)n1N
inactive: [1] 4.9% | [2] 0.7% | [3] -5.7%

O=C(O)CCCc1ccccc1
inactive: [1] -3.3% | [2] -2.3% | [3] -6.6%

CN(C)CCOC(=O)C(c1ccccc1)C1(O)CCCC1 (stereo not drawn)
inactive: [1] 2.3% | [2] -0.3% | [3] -6%

O=C(O)CCCCCNC(=O)Nc1ccc2c(c1)OCCO2
inactive: [1] 1.3% | [2] -1.4% | [3] -10.1%

C[C@H]1O[C@H]1P(=O)(O)O
inactive: [1] -0.1% | [2] 1.1% | [3] -2%

Cc1ccc(S(=O)(=O)NC(C(=O)Oc2ccc3c(C(F)(F)F)cc(=O)oc3c2)c2ccccc2)cc1 (stereo not drawn)
inactive: [1] 1.6% | [2] 1.4% | [3] -1.3%

Nc1nc2c(nc(SCc3ccccc3Br)n2C2OC(CO)C(O)C2O)c(=O)[nH]1 (stereo not drawn)
inactive: [1] -2.6% | [2] -1.9% | [3] -1.1%

COc1cc(C(=O)NCCc2c[nH]c3ccccc23)ccc1OCc1c(C)noc1C
inactive: [1] 3.6% | [2] -1.7% | [3] 0.2%

Cn1c(=O)c2c(ncn2CCO)n(C)c1=O
inactive: [1] 1.2% | [2] -1.8% | [3] 1.7%

CCN(CC)CCNC(=O)c1cc(S(C)(=O)=O)ccc1OC
inactive: [1] 2.7% | [2] 1.8% | [3] 4.7%

Cc1ncc(CN2CCC(CO)(CCc3ccccc3)CC2)s1
inactive: [1] 1.3% | [2] 0.2% | [3] -3%

COc1ccc(CNC(=O)c2c(O)c3cccc4c3n(c2=O)CCC4)cc1
inactive: [1] 4.9% | [2] -0.1% | [3] -5.7%

Cc1ccc2c(c1)C1(C(=O)N2)N2CCCC2C(C(=O)c2ccc3ccccc3c2)C12C(=O)Nc1ccccc12 (stereo not drawn)
inactive: [1] 0% | [2] -1% | [3] -10%

O=C(NCCc1nc2ccccc2[nH]1)c1cccc(Br)c1
inactive: [1] -3.2% | [2] -1.3% | [3] -7.9%

COc1ccc(C2CC(c3c(O)cc(C)oc3=O)=NCCS2)c(OC)c1 (stereo not drawn)
inactive: [1] 4.5% | [2] 2% | [3] 4.3%

CC(C)(C)NCC(O)COc1ccccc1C(=O)CCc1ccccc1 (stereo not drawn)
inactive: [1] -5.8% | [2] -2% | [3] -4.9%

CC(C)CCc1noc(CN2CCC(CCN3CCCC3=O)CC2)n1
inactive: [1] 1% | [2] 0.2% | [3] 3.1%

CN=C(NC#N)NCCSCc1nc[nH]c1C
inactive: [1] -0.4% | [2] 0.9% | [3] -3.5%

COc1cccc(NC(=O)C2CC(=O)OC23CCOC(C)(C)C3)c1 (stereo not drawn)
inactive: [1] -5.5% | [2] -1.3% | [3] -8.2%

COc1ccc2c(c1)C(=O)CC(c1ccccc1F)O2 (stereo not drawn)
inactive: [1] 1.4% | [2] -0.4% | [3] -0.9%

C[C@H]1O[C@@H](O[C@H]2[C@@H](O)C[C@H](O[C@H]3[C@@H](O)C[C@H](O[C@H]4CC[C@@]5(C)[C@H](CC[C@@H]6[C@@H]5C[C@@H](O)[C@]5(C)[C@@H](C7=CC(=O)OC7)CC[C@]65O)C4)O[C@@H]3C)O[C@@H]2C)C[C@H](O)[C@@H]1O
inactive: [1] 2.7% | [2] -0.7% | [3] -2.8%

O=C1NC(=O)C(c2ccccc2)(c2ccccc2)N1
inactive: [1] 1.3% and 5.2% | [2] -1% and -1.4% | [3] 0.3% and -2.4%

Cn1nc(-c2ccc(Cl)cc2)nc2c(=O)n(C)c(=O)nc1-2
inactive: [1] -0.5% | [2] 2% | [3] 3.7%

Nc1c2c(nc3ccccc13)CCCC2
inactive: [1] 5.3% | [2] 1.5% | [3] -0.3%

CCOC(=O)c1cc2cc3ccccc3cc2[nH]1
inactive: [1] 3.4% | [2] -0.1% | [3] 5.8%

CC(C)OC(=O)C1C(=O)CC(C)(O)C(C(=O)OC(C)C)C1c1cccc(O)c1 (stereo not drawn)
inactive: [1] 3.9% | [2] -0.2% | [3] -2.7%

O=C1c2ccccc2C2(c3ccccc3)NCCN12 (stereo not drawn)
inactive: [1] -1.6% | [2] -1.3% | [3] 8.5%

O=C(O)c1ccc(OCCn2ccnc2)cc1
inactive: [1] 2.9% | [2] -0.2% | [3] -0.6%

COC(=O)C1=C(C)NC(C)=C([N+](=O)[O-])C1c1ccccc1C(F)(F)F (stereo not drawn)
inactive: [1] -0.4% | [2] -1% | [3] -11.2%

CCNC(=O)C12CCC(C)(C(=O)O1)C2(C)C (stereo not drawn)
inactive: [1] -1% | [2] -1% | [3] -7.4%

OCCC1CN(Cc2ccccc2-c2ccco2)CCN1C1CCCC1 (stereo not drawn)
inactive: [1] 4.4% | [2] 0.5% | [3] 5.3%
